# LYPLA2 inh = LYPLA2 (human) inhibition in PME1 counter-screen | recombinant LYPLA2, FP-Rh probe fluorescence polarization | 320,000 tested, 0.38% active | inhibition, % at 5.9 µM;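 active = inhibition above the screen-wide mean plus 3 SD, limit set per campaign, cut at about 26% in these data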
# Fam108B counter = Fam108B inhibition, counter-screen for RBBP9 inhibitors; recombinant Fam108B, FP-Rh probe fluorescence polarization; inhibition, % at 9.51 µM; 300,000 tested, 0.33% active; AID 1947;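 active = inhibition above the screen mean inhibition plus 3 SD, computed separately per campaign, cut at about 18% in these data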;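 note: inhibitors lower polarization as less probe binds the enzyme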
# PME-1 inh = PME-1 (human) inhibition; inhibition, % at 5.9 µM; Q9Y570; 320,000 tested, 0.53% active; recombinant PME-1, FP-Rh probe fluorescence polarization; AID 2130;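 active = inhibition above the campaign mean of all compounds plus 3 SD, cut at about 26% in these data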;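 note: competitive labeling of PME-1 active site by serine hydrolase directed probe; inhibitors block probe labeling so polarization falls and inhibition rises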
# PAD4 inh = blocks human protein arginine deiminase 4 | recombinant PAD4, RCA probe fluorescence polarization | Q9UM07 | inhibition, % at 6.36 µM | AID 485272 | 330,000 tested, 0.41% active;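 active = percent inhibition above a cutoff equal to the mean of all tested compounds plus 3 SD, cut at about 15% in these data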
# Target sequence (Q9UM07 whole entry, looked up): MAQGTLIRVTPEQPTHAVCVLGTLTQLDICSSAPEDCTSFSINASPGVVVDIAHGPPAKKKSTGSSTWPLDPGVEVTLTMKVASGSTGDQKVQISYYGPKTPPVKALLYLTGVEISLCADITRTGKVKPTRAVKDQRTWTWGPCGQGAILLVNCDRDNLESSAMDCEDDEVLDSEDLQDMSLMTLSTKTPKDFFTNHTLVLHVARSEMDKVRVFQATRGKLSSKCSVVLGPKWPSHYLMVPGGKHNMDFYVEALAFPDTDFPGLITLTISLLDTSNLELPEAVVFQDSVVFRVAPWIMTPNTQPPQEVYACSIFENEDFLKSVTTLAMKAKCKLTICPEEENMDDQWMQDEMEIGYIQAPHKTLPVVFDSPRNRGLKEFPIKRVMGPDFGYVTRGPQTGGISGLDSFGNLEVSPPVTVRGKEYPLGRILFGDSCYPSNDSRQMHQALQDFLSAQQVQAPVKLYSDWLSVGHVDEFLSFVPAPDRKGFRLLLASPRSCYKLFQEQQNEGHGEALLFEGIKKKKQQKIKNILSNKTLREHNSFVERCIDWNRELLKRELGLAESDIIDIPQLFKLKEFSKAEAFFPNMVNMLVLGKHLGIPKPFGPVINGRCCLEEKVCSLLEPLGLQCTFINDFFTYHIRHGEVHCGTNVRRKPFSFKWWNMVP
# GSTO1 inh = counter-screen for RBBP9 inhibitors: inhibitors of human GSTO1 | inhibition, % at 5.96 µM | AID 1974 | P78417 | 300,000 tested, 1.1% active | recombinant GSTO1, activity-based probe fluorescence polarization;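 active = inhibition above the campaign mean inhibition plus 3 SD, cut at about 35% in these data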
# LYPLA1 inh = LYPLA1 (human) inhibition in PME1 counter-screen; O75608; recombinant LYPLA1, FP-Rh probe fluorescence polarization; inhibition, % at 5.9 µM; 320,000 tested, 0.16% active;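 active = inhibition above the mean of all tested compounds plus 3 SD, set per campaign, cut at about 14% in these data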;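 note: inhibitors block serine hydrolase probe labeling of LYPLA1 so polarization falls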
# PAD4 confirm = confirmation of human PAD4 inhibitors; inhibition, % at 6.36 µM; 1,200 tested, 28% active; recombinant PAD4, RCA probe fluorescence polarization; shares compounds with PAD4 inh;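 active = mean inhibition across replicates above the hit cutoff set by the earlier primary screen, cut at about 15% in these data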;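 note: inhibitors block active-site labeling by the probe so polarization falls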
# A number is an active result; n = inactive; x = not tested or not shown. Hits are enriched below; roughly 1.8% of the tested compounds scored in any of these assays.
SMILES,LYPLA2 inh,Fam108B counter,PME-1 inh,PAD4 inh,GSTO1 inh,LYPLA1 inh,PAD4 confirm
C=CCNC(=O)c1onc(CSc2ccncc2)c1C(=O)NCC=C,n,n,n,n,n,n,x
Cc1cc(C(=O)NNC(=O)c2ccccc2[N+](=O)[O-])c(C)o1,n,x,n,n,x,n,x
O=C(C1CCN(S(=O)(=O)Cc2ccccc2)CC1)N1CCN(c2ncccn2)CC1,n,n,n,n,n,n,x
Cc1cc(C(=O)OC(C)C(=O)N2CCc3ccccc32)ccc1[N+](=O)[O-] (stereo unspecified),n,n,n,n,n,n,x
COc1ccc(NC(=O)Nc2c[nH]c(=O)[nH]c2=O)cc1,n,n,n,15.3,n,n,n
c1ccc(C[n+]2csc3ccccc32)cc1,n,n,n,23.4,n,n,33.9
CCOC(=O)c1cnc(-n2nc(C)cc2C)[nH]c1=O,n,n,n,n,n,n,x
CC(=O)c1ccc(-c2ccc(/C=C(/Sc3n[nH]c(C)n3)C(=O)O)o2)cc1,n,n,n,n,n,n,x
CCCCCCCNC(=O)C1(CC2CC(c3ccc(Cl)cc3)=NO2)CCNCC1 (stereo unspecified),n,n,n,n,n,n,x
COc1ccc(Nc2nc(Cl)nc(Nc3ccc(OC)cc3)n2)cc1,n,n,n,n,n,n,x
COC(=O)c1ccc(NC(=O)C(=O)N2CCN(C(=S)Nc3ccccc3OC)CC2)cc1,n,n,n,n,n,n,x
O=C(O)CCN1C(=O)C2C3CC(C2C1=O)C1C(c2ccccc2)c2sc(=O)[nH]c2SC31 (stereo unspecified),n,n,n,16.9,n,n,n
COc1ccc(-c2nc(C(=O)NCCCN3CCOCC3)cc3c2[nH]c2ccccc23)cc1OC,n,n,n,59.0,n,n,67.4
Cc1cc(OC(=O)c2ccccc2)n(CCC#N)n1,n,n,n,40.5,n,n,n
CCCCn1c(N)c(N(Cc2ccccc2OC)C(=O)CN2C(=O)NC(C)(c3ccccc3)C2=O)c(=O)[nH]c1=O (stereo unspecified),n,n,n,n,n,n,x
O=C1CC(c2ccccc2)Oc2cc(O)cc(O)c21 (stereo unspecified),n,n,n,n,n,n,x
Cc1ccc(-n2sc3ccccc3c2=O)cc1,n,n,n,53.4,n,n,30.2
N#C/C(=C(/O)c1ccco1)c1nc2ccccc2s1,n,n,n,n,n,n,x
CN(C)CCCNc1cc(O)c2ncccc2c1,x,x,x,16,x,x,n
O=c1c2ccccc2sn1-c1ccc(F)cc1,n,x,n,41.6,x,n,28.9
